Among the data in PubChem BioAssay (EPA / NIEHS) are outcome and AC50 values, retold here.

SMILES strings stand for the structures. The source made the active and inactive calls. Rule for the calls: active = hit-call score of the fitted dose curve at least 0.9, where 1 is the maximum; inactive = score below 0.9.

Read-out in the experiment: Intercellular Adhesion Molecule 1 (ICAM1), ICAM1 (gene 3383)
The experiment in a line: BSK_3C_ICAM1: BioMAP Diversity Plus: 3C Assay for Intercellular Adhesion Molecule 1 (ICAM1) Biomarker Activity (AID 2283003). As to conditions: primary human endothelial cells (HUVEC); actives raise or lower the signal. The protocol:
BSK_3C is a cell-based, multiplexed-readout assay that uses umbilical vein endothelium, a human vascular primary cell, with measurements taken at 24 hours after chemical dosing in a 96-well plate.BSK_3C_ICAM1 is an assay component measured in the BSK_3C assay. It measures ICAM-1 antibody related to regulation of gene expression using ELISA technology.Data from the assay component BSK_3C_ICAM1 was analyzed into 1 assay endpoint. This assay endpoint, BSK_3C_ICAM1, was analyzed with bidirectional fitting relative to DMSO as the negative control and baseline of activity. Using a type of binding reporter, gain or loss-of-signal activity can be used to understand changes in the signaling as they relate to the gene ICAM1. Furthermore, this assay endpoint can be referred to as a primary readout, because this assay has produced multiple assay endpoints where this one serves a signaling function. To generalize the intended target to other relatable targets, this assay endpoint is annotated to the cell adhesion molecules intended target family, where the subfamily is Immunoglobulin CAM.
The levels of cell surface (or secreted, indicated by the prefix "s") biomarker endpoints were measured by ELISA. Overt cytotoxicity to cells in confluent adherent cultures (all systems other than the BT system) was assessed by measuring total protein levels using sulforhodamine B (SRB) staining in parallel cultures at the time of biomarker measurements, indicated as SRB endpoints. For proliferation assays for adherent cell types, individual cell types are cultured at sub-confluence and relative cell numbers quantified by SRB staining at time points optimized for each system (48 h: 3C and CASM3C systems; 72 h: BT and HDF3CGF systems; 96 h: SAg system). SRB was performed by staining cells with 0.1% SRB after fixation with 10% TCA and reading wells at 560 nm.Viability and proliferation of PBMC (T cells) was quantified by Alamar Blue reduction for the SAg and BT systems. For PBMC viability (referred to as PBMC Cytotoxicity within the assay endpoint names), cells were plated (75,000/well in a 96-well plate) and then chemical samples added for 1 h before addition of activators, SEB and TSST-1 (20 ng/mL final concentration each). Cells were incubated for 90 h. Then, Alamar Blue (20 uL/well) (Invitrogen, Cat DAL1100) was added for 6 h, and the plates were read with a fluorescence microplate reader at 546/580 nm (excitation/emission). For PBMC proliferation, cells were plated and activated as above but incubated for only 16 h prior to addition of Alamar Blue. Plates were read after 6 h.
Turning to `c1ccc(C2CO2)cc1` (stereo not given), the result was inactive. Still for that read-out and setting: the result for `COP(=S)(OC)SCN1C(=O)c2ccccc2C1=O` reads “inactive”.

In the case of `Clc1ccc(C(c2ccc(Cl)cc2)C(Cl)Cl)cc1`, the AC50 (in general, the concentration giving half of the maximal activity seen) is 37.9 µM (active). As to `Cc1ccc([N+](=O)[O-])cc1`, the result was inactive. In the case of `OCCCBr`, the result was inactive. As for `Clc1ccc(Cl)c(Cl)c1`, the result was inactive. Take `COc1cc(C=O)cc2c1[C@H](COC(N)=O)[C@]1(OC(C)=O)ON2C[C@H]2[C@@H]1N2C(C)=O`: the concentration at half-maximal activity (AC50) is 23.3 µM (active). Consider `CC(C)(C)C(O)(CCc1ccc(Cl)cc1)Cn1cncn1` (stereo not given), for which the outcome was inactive. Take `CCCCC(CC)COC(=O)c1ccc(C(=O)OCC(CC)CCCC)c(C(=O)OCC(CC)CCCC)c1` (stereo not given): the outcome was inactive. As to `CC(O)CCO` (stereo not given), the outcome was inactive. For `OCCOCCO`, the outcome was inactive. Same read-out and setting: the result for `CO[C@@H]1[C@H](OC(=O)NC(=O)CCl)CC[C@]2(CO2)[C@H]1[C@@]1(C)O[C@@H]1CC=C(C)C` reads “inactive”; that for `O=P(OCCCl)(OCCCl)OCCCl`, “inactive”. On to `CCC[CH2][Sn]([Cl])([CH2]CCC)[CH2]CCC`, for which the half-maximal activity concentration (AC50) is 0.148 µM (active).

Consider `O=[N+]([O-])c1ccc(Oc2ccc(Cl)cc2Cl)cc1`, for which the outcome was inactive.

For the compound `Nc1ccc(N=Nc2ccccc2)cc1`, the result was inactive. Still for that read-out and setting: then `[O-][Cl+]O`, with “inactive”.

Turning to `Cn1cc(-c2ccccc2)c(=O)c(-c2cccc(C(F)(F)F)c2)c1`, the outcome was inactive. With `ClCCOCCCl`, the outcome was inactive.

Turning to `O=C(Nc1ccccc1)c1ccccc1I`, the result was inactive. The same measure, in the same setting: then `CC(C)(O)c1cnn2c(-c3ccc(F)c(-c4c(F)cccc4C#N)c3)cnc2n1`, with “inactive”; and `COC(=O)c1ccccc1N`, with “inactive”. With `O=Cc1ccco1`, the outcome was inactive. As to `N#CC(Br)(Br)C(N)=O`, the result was inactive. With `Brc1ccc(Oc2ccccc2)cc1`, the outcome was inactive. As for `CCCCOC(=O)c1ccccc1C(=O)OCc1ccccc1`, the outcome was inactive. For `O=C1CCCO1`, the result was inactive. As for `Cc1cc(N=Nc2ccccc2C)ccc1N`, the outcome was inactive. As for `Clc1ccc(C(c2ccc(Cl)cc2)C(Cl)(Cl)Cl)cc1`, the AC50 was 34.7 µM (active). Regarding `CCOc1cccc(C2(N3CCN(c4ccccc4)CC3)CCC(C)CC2)c1` (stereo not given), the outcome was inactive.

For the compound `CC(C)(OOC(C)(C)c1ccccc1)c1ccccc1`, the result was inactive. Consider `CC(C)(C)OOC(=O)c1ccccc1`, for which the outcome was inactive. Regarding `O=C(O)C1C2CCC(O2)C1C(=O)O` (stereo not given), the outcome was inactive. With `CS(=O)(=O)NC(=O)c1cc(Oc2ccc(C(F)(F)F)cc2Cl)ccc1[N+](=O)[O-]`, the outcome was inactive. As to `CC(C)(C)OOC(C)(C)CCC(C)(C)OOC(C)(C)C`, the outcome was inactive. As for `CCN(CC)N=O`, the result was inactive. Consider `Cc1ccc(N=C=O)cc1N=C=O`, for which the outcome was inactive.

Regarding `CN(C)c1ccc(C(=O)c2ccc(N(C)C)cc2)cc1`, the outcome was inactive. Regarding `CCN(CC)CCO`, the outcome was inactive.

On to `CCCCCCCCOC(=O)c1ccc(C(=O)OCCCCCCCC)c(C(=O)OCCCCCCCC)c1`, for which the outcome was inactive.
